# Cruzain inh noDet – blocks cruzain activity in detergent-free assay | P25779 | purified cruzain, Z-FR-AMC fluorescence, no detergent | AID 1476 | actives 2.3% (n = 200,000) | Potency, µM, for the others: max response, negative = inhibition, hits mostly inhibitors;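 also: plate controls were enzyme without inhibitor for no effect and buffer without enzyme for full effect; nearly all actives have a fitted effect of over 40% in size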
# Target sequence (P25779 123-467 limits assumed): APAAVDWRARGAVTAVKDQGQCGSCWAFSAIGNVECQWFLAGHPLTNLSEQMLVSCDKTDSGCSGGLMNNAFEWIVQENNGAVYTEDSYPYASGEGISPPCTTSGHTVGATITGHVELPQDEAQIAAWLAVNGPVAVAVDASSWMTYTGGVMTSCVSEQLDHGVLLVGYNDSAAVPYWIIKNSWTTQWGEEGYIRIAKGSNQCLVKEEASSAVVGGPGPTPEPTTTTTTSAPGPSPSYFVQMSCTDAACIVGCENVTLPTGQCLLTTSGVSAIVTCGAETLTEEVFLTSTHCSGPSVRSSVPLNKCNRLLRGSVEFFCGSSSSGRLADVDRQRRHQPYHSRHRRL
#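 Detergent-free condition (0.00005% Triton X-100) in acetate buffer pH 5.5 with DTT. 1.5 nM enzyme and compound were pre-mixed 15 min, then 2 uM Z-FR-AMC substrate added; reaction progress from fluorescence change between first and third reads (60 s).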
# Cruzain Triton – blocks cruzain activity in presence of Triton detergent; P25779; purified cruzain, Z-FR-AMC fluorescence, 0.01% Triton; Potency, µM, without a hit: max response, negative = inhibition, most hits filed as inhibitors; actives 0.43% (n = 200,000); AID 1478;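 also: plate controls were neutral wells for no effect and buffer without enzyme for full effect; nearly all actives have a fitted effect of over 40% in size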
#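 Detergent-containing arm of a paired screen for aggregation-based inhibition: 0.01% Triton X-100 present. Cruzain at 1.5 nM cleaved 2 uM Z-FR-AMC at pH 5.5 with 5 mM DTT; AMC fluorescence gain over 60 s measured activity.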
# * = called active by the depositor; ? = inconclusive. Most compounds without a hit are left out; they make up all but 2.5% or so of the library. Calls follow the shape of the dose curve; as a rule, active = well fitted curve in the direction sought with a large enough effect; inconclusive = small, poorly fitted or top-dose-only effect, or another doubt; inactive = no such curve, though single readings can be large; an effect the other way counts as inactive or inconclusive. Potency is read from the fitted curve at half-maximal effect.
SMILES,Cruzain inh noDet,Cruzain Triton
Cc1ccc(C)c(CN2C(=O)c3ccccc3S(=O)(=O)c3ccc(C(=O)OCC4CCCO4)cc32)c1 (centres undefined),-25%,-1%
C[C@@]12C=Cc3occc3C1CC[C@@]13C[C@@H](CCC12)[C@@](O)(CO)C3 (some centres undefined),-1%,1%
COc1ccc(-c2nnc(SCC(=O)Nc3sc4c(c3C#N)CCCC4)n2-c2ccccc2)cc1,?,-3%
Cc1ccc(C)c(NC(=O)CSc2nc(-c3ccccc3)c(C#N)c(=O)[nH]2)c1,2%,-3%
Cc1ccc2[nH]c(C)c(CCNC(=O)c3cc4cc(Br)ccc4oc3=O)c2c1,1%,-4%
C=CCn1c(SCc2nc3sc4c(c3c(=O)[nH]2)CCCC4)nc2ccccc2c1=O,13µM*,-1%
COc1c(O)c(O)cc2c1oc1c3ccccc3oc(=O)c21,0%,-15%
CCCOc1ccc(C2c3c(-c4ccccc4O)n[nH]c3C(=O)N2CCc2ccccc2)cc1OCC (centres undefined),13µM*,-2%
CC(CCC(=O)O)C1CCC2C3CC(O)[C@@H]4CC(O)CC[C@]4(C)C3CC[C@@]12C (some centres undefined),?,6%
COc1ccc(C(=O)Nc2cc(C(C)C)c(O)c(S(=O)(=O)c3ccc(Cl)cc3)c2C)cc1,?,-2%
CS(=O)(=O)N1CCC[C@@]2(CCN(c3ncccn3)C2)C1,0%,3%
COCCN1CCc2nc(SCC(=O)Nc3ccc(Br)cc3)[nH]c(=O)c2C1,-8%,-1%
O=C(/C=C\c1ccc2c(c1)OCO2)Nc1c2c(nn1-c1ccc(Cl)cc1)CSC2,25µM*,-5%
CC(=O)[O-].CC(=O)[O-].O.O.[Cd+2],-20%,6%
CCn1c2ccccc2c2cc(NC(=O)COC(=O)c3cccc(S(=O)(=O)NC)c3)ccc21,-26%,-2%
Cc1nc(-c2cccc(S(=O)(=O)N3CCCCCC3)c2)cs1,-12%,-9%
Clc1ccc(/C=N/Nc2nnc(Cl)c3ccccc23)cc1,25µM*,-1%
O=C(CNC(=O)c1ccco1)OCN1C(=O)c2ccccc2C1=O,?,20µM*
Cn1c([N+](=O)[O-])cnc1CN1CCN(CCO)CC1,2%,-1%
CCOc1ccc2c(c1)nc(SCC(=O)c1cccs1)n2C,10%,-2%
CCN(CC)S(=O)(=O)c1ccc2c(c1)c(=O)c(C(=O)NCc1ccc(Cl)cc1)cn2C,-19%,-3%
Cc1ccc2c(c1)-c1c(c(C(=O)N3CCN(c4cc(Cl)ccc4C)CC3)nn1C)CS2,4%,2%
CCCOc1cccc(C(=O)Nc2cc(-c3ccccc3)no2)c1,20%,-11%
Cc1ccccc1-n1c(C)cc(/C=C2/C(=O)NC(=O)N(Cc3ccco3)C2=O)c1C,4%,-8%
CCCCN1CSC(=S)N(Cc2ccccc2)C1,-6%,4%
SMILES,Cruzain inh noDet,Cruzain Triton
Cc1ccc(CN2CCSc3ccc(C(=O)Nc4ccc(C)cc4)cc32)cc1,10µM*,0%
CCOc1ccccc1CNCCCSc1nnnn1C,-2%,0%
CCSc1nc2n(n1)C(c1ccc(C(=O)O)cc1)C(C(=O)Nc1ccccc1C)=C(C)N2 (centres undefined),8%,1%
CC(=O)Nc1ccc(S(=O)(=O)Nc2ccc(-c3cn4c(C)csc4n3)cc2)cc1,?,-4%
COc1ccc(C(=O)Nc2ccc3c(c2)N(C)C(=O)c2ccccc2S3)cc1OC,?,-5%
CC(=O)c1c(C)oc2c(Br)cc(NS(=O)(=O)c3ccc(Br)cc3)cc12,-5%,-7%
CCCCOC(=O)CCN1C(=O)/C(=C2\SC(=S)N(CCC(=O)OCCCC)C2=O)SC1=S,13µM*,-20%
CN1CCN(c2ncc3nc(-c4ccc(Cl)cc4)c(=O)n(Cc4cccs4)c3n2)CC1,14%,-4%
COc1cc(/C=N/N=C(/N)c2nonc2N)cc(Br)c1OCc1cccc(C)c1,-12%,4%
CCc1c(C)nc(SCc2nc(-c3ccccc3)no2)[nH]c1=O,-6%,0%
COc1cc2c(cc1NC(=O)COc1ccc(Br)cc1)oc1ccccc12,8%,-2%
O=C(N/N=C/c1ccc(Br)s1)c1cccc([N+](=O)[O-])c1,20µM*,-14%
CCOC(=O)/C(C#N)=N/Nc1ccc(S(=O)(=O)N2CCc3ccccc32)cc1,25µM*,-7%
Cc1ccc(O)c(C(=O)c2cc(C(=O)NCc3ccccc3)c(=O)n(Cc3ccccc3)c2)c1,?,-3%
Cc1ccc(-c2nn(-c3cc(Cl)ccc3[N+](=O)[O-])c(=O)c3ccccc23)cc1C,13µM*,0%
Cc1ccc(NC(=O)c2cc(S(=O)(=O)N3CCC4(CC3)OCCO4)ccc2F)cc1Cl,?,0%
COc1ccc(C(=O)Oc2cc(/C=N/NC(N)=S)ccc2OC)cc1,?,-8%
C/C(=N\NC(=S)NCCc1ccccc1)c1ccc(C)cc1,-12%,-8%
CCOC(=O)c1ccc(NC(=O)Cc2noc3ccc(C)cc23)cc1,6%,-1%
Cc1ccc(-c2nnc3ccccc3c2C(=O)Nc2ccc(F)cc2)cc1,-10%,-1%
Cc1cc(/C=N/NC(N)=S)c(C)n1-c1ccc(Cl)cc1,?,28µM*
O=C(C1=C[C@@H]2[C@H]3C(=O)N(c4ccc(Cl)cc4)C(=O)[C@H]3[C@@H](C(=O)c3ccc(Cl)cc3)N2C=C1)c1ccccc1,7.9µM*,-6%
N#CC1=C(N)Oc2c(ccc3ccccc23)C1c1cccs1 (centres undefined),?,-10%
Cc1ccccc1NC(=O)Cn1cnc2c1c(=O)n(C)c(=O)n2C,14%,5%
Cn1c(=O)c2c(ncn2CC(=O)Nc2cccc(Cl)c2Cl)n(C)c1=O,?,28µM*
SMILES,Cruzain inh noDet,Cruzain Triton
Cc1cccc(Cn2c(SCc3ccc(C(=O)NC4CCCCC4)cc3)nc3ccncc32)c1,-12%,1%
Cc1ccc(C2c3c(-c4ccccc4O)n[nH]c3C(=O)N2CCc2ccccc2)cc1 (centres undefined),?,-11%
CCOC(=O)CSc1nc(N)c(C#N)c(-c2ccc(OCC)cc2)c1C#N,0%,-3%
CCOc1ccc(NC(=O)Cn2c(=O)c(CNc3ccccc3)cc3cc4c(cc32)OCCO4)cc1,-23%,-4%
Cc1cc(C)cc(-n2ccnc(NCc3ccc(F)cc3)c2=O)c1,-11%,-2%
O=C(O)[C@@H](Br)[C@H](Br)C(=O)O,10%,1%
O=C1SC(SCc2ccccc2)=N/C1=C\c1ccco1,-4%,-7%
Cc1cccc(C2=NN(c3ccccc3)[C@@H](C(=O)N3CCOC3=O)[C@@H]2c2ccc(Cl)cc2)c1,22µM*,-5%
C/C(=C/CCC(C)[C@H]1CC[C@@]2(C)C3=C(CC[C@]12C)[C@@]1(C)CCC(=O)C(C)(C)[C@@H]1CC3)C(=O)O (some centres undefined),25µM*,-6%
Cc1cccn2c(=O)c3cc(C(=O)NCC4CCCO4)c(=N)n(Cc4cccnc4)c3nc12 (centres undefined),?,22µM*
Cc1ccc(Cl)cc1NC(=O)c1sc2nc(-c3ccccc3)cn2c1C,4%,-4%
COC(=O)c1cc(Br)ccc1-c1ccc(/C=N/n2nnnc2N)o1,13µM*,-9%
Cc1csc(NC(=O)CCn2c(=O)oc3ccccc32)n1,-7%,-1%
COc1ccc(-c2cc(C(N)=O)nc(N3CCCCCC3)n2)cc1,32µM*,-4%
COc1ccc(NC(=O)c2c(Nc3ccccc3)sc(C(=O)c3ccc(F)cc3)c2N)cc1,10µM*,-8%
COc1ccc(Cl)cc1NC(=O)C(=O)N/N=C/c1cc(C)n(-c2ccc(C)cc2)c1C,13µM*,-9%

# Source: PubChem BioAssay (National Center for Advancing Translational Sciences (NCATS))
